# Experimental data: the supplement of paper PMC10849652
# Of roughly 7,900 targets only a part is listed; those with a hit were picked by preference. About 0.6% of all pairs of compound and target were hits.
# Compound: C1CCN(C1)C(=O)NC2=CC=CC(=C2)NC3=NC=C(C(=N3)NCCC4=CN=CN4)Br
# Assay: log2 fold change, soluble protein after heating vs DMSO (PISA); higher = thermal stabilisation; K562 cells, 10 uM, 30 min; active = over 0.2 and 3.5 SD of the protein, either way, in both replicates (recomputed)
# Summary of the method: (§1)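 For each measurement, 10 μM compound was applied for 30 min to K562 cells at 2×10^6 cells/mL. Aliquots were heated for 3 min across 48°C-58°C, pooled, and extracted in PBS with 0.5% NP-40 at 4°C; the supernatant after 21,000xg for 90 min was soluble protein. This was quantified by TMTpro 16plex LC-MS/MS with channel sums equalised, and thermal stability was reported relative to control samples from duplicates, on a log2 fold-change scale.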
# Sequence of UniProt O15198 (O15198 whole entry, looked up): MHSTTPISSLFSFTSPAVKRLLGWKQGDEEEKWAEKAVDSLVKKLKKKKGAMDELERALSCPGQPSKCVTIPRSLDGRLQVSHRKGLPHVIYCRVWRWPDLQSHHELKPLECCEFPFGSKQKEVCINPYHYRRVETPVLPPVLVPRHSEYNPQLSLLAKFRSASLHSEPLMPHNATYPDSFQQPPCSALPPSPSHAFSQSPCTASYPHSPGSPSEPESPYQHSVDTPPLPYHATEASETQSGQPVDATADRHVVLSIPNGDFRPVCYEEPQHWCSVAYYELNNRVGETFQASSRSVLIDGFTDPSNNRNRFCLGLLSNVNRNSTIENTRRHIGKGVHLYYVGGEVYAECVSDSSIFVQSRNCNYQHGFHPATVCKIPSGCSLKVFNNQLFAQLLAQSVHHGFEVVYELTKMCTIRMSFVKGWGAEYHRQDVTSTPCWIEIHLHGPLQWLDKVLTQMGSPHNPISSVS
# Sequence of UniProt P51692 (P51692 whole entry, looked up): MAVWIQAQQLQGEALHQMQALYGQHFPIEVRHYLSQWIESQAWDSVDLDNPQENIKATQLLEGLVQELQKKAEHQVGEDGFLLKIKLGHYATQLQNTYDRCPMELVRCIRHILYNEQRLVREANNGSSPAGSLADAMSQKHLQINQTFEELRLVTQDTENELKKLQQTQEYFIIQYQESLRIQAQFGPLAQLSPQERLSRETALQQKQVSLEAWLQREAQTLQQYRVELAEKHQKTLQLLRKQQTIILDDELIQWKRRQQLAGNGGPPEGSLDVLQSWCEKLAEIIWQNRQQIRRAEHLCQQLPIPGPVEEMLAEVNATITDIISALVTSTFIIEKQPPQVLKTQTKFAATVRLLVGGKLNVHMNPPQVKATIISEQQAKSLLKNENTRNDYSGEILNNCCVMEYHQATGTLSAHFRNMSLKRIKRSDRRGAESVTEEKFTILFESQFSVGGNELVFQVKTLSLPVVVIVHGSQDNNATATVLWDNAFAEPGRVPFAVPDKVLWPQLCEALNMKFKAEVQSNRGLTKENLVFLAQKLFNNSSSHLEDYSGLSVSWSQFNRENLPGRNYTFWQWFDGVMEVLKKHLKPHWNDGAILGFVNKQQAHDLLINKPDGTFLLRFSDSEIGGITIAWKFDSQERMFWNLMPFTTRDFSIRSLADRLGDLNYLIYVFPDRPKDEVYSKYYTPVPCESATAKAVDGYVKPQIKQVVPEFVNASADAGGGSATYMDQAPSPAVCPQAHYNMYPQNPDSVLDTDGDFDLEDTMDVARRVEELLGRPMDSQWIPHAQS
# Sequence of UniProt Q9NVC3 (Q9NVC3 whole entry, looked up): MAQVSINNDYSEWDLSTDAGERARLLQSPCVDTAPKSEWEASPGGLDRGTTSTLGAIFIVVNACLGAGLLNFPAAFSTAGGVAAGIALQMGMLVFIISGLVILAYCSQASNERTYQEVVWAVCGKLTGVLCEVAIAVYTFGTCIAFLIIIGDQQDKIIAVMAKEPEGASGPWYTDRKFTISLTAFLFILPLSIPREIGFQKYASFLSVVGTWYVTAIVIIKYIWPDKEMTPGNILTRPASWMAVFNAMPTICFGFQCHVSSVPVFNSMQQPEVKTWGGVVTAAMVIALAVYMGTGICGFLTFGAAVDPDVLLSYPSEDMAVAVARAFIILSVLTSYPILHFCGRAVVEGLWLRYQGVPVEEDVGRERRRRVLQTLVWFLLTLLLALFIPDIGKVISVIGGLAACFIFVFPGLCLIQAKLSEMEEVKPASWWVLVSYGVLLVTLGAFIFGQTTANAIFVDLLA
# Sequence of UniProt Q15005 (Q15005 whole entry, looked up): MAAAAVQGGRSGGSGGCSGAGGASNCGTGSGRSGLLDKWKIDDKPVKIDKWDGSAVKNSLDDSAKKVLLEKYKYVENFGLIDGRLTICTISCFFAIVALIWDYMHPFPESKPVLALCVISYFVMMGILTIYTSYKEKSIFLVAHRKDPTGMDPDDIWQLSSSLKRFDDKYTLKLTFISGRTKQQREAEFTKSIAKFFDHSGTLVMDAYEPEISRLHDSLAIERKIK
# Sequence of UniProt Q9UP52 (Q9UP52 whole entry, looked up): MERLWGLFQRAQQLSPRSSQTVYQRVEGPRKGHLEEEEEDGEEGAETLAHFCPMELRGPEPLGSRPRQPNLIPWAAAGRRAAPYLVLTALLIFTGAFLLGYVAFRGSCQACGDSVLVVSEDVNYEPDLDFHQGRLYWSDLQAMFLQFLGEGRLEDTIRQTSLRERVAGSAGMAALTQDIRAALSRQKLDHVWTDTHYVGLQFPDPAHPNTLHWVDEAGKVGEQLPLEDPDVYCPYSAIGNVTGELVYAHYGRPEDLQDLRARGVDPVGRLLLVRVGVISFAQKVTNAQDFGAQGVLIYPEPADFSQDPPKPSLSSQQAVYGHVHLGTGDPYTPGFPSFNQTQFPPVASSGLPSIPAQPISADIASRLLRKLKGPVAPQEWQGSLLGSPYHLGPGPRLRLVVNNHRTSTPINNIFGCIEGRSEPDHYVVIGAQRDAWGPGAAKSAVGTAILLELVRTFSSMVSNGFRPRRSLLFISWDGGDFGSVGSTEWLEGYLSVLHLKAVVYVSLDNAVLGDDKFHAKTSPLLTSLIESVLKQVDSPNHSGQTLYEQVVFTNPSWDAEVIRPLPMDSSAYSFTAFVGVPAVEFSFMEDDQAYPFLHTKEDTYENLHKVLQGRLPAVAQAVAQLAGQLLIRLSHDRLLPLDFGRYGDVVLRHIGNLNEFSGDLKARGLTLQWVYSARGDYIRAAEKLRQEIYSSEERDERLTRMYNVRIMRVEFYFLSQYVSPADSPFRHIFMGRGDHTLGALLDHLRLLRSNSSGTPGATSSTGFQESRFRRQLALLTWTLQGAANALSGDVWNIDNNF
# Sequence of UniProt Q9NZD8 (Q9NZD8 whole entry, looked up): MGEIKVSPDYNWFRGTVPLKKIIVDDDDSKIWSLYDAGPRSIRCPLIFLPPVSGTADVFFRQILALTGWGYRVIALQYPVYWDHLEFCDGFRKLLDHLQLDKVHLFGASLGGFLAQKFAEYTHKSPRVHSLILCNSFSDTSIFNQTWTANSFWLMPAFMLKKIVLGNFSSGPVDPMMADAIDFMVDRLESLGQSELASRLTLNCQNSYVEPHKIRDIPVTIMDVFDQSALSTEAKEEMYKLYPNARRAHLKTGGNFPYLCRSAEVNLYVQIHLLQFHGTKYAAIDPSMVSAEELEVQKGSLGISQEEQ
# Sequence of UniProt P78382 (P78382 whole entry, looked up): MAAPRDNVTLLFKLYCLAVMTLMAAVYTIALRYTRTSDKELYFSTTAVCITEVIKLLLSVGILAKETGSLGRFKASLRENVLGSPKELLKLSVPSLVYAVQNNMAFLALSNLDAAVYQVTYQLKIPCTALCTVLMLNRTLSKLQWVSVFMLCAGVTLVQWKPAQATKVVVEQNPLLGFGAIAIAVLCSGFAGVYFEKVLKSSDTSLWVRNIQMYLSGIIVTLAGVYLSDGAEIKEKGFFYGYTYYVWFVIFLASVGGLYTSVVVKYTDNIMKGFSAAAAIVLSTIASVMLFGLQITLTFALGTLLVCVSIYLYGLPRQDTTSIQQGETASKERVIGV
# Sequence of UniProt Q92581 (Q92581 whole entry, looked up): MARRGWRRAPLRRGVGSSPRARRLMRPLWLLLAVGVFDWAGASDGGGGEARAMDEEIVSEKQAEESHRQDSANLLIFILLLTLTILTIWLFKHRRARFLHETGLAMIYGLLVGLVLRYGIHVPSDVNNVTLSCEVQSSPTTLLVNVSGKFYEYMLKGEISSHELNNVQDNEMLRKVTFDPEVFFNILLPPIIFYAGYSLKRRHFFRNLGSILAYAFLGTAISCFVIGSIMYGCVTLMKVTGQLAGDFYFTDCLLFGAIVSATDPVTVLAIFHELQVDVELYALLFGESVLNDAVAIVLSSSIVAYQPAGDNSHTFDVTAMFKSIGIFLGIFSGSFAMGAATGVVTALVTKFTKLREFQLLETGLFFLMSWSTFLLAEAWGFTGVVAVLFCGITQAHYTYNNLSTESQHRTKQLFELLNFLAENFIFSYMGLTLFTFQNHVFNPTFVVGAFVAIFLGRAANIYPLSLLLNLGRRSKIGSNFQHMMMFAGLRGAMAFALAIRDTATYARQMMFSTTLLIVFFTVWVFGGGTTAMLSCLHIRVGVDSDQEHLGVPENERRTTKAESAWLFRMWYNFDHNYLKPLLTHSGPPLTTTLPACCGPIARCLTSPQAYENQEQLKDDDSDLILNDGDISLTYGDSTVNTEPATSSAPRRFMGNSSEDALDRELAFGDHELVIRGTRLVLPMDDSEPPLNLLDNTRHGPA
# Sequence of UniProt Q01085 (Q01085 whole entry, looked up): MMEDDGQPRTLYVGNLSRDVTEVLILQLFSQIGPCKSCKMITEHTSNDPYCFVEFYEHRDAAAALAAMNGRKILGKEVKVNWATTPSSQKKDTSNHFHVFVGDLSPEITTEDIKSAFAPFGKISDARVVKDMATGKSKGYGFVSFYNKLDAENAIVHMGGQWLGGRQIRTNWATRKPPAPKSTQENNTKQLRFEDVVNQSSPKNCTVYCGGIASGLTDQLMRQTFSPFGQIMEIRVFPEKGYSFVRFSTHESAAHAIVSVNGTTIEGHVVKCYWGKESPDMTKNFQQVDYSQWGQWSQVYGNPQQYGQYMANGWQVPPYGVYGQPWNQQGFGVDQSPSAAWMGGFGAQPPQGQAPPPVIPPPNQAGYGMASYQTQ
# Sequence of UniProt Q8NEW0 (Q8NEW0 whole entry, looked up): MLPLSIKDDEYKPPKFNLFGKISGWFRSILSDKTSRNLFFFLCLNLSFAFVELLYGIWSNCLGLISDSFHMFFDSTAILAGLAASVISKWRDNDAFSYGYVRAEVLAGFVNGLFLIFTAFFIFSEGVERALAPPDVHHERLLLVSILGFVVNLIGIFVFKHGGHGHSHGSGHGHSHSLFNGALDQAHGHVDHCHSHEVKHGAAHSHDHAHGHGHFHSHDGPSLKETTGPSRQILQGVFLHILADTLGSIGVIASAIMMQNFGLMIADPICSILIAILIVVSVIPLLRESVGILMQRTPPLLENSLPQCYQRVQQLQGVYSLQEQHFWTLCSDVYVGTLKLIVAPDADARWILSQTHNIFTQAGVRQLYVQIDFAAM
row,Target,log2 fold change
1,SPPL2B (UniProt Q8TCT7),-0.041 (inactive)
2,STK4 (UniProt Q13043),-0.025 (inactive)
3,SMG1 (UniProt Q96Q15),-0.054 (inactive)
4,STK38L (UniProt Q9Y2H1),0.008 (inactive)
5,TGFBRAP1 (UniProt Q8WUH2),-0.06 (inactive)
6,SLC9A6 isoform 2 (UniProt Q92581),-0.013 (inactive)
7,SLC35A1 (UniProt P78382),-0.052 (inactive)
8,TFR2 (UniProt Q9UP52),0.03 (inactive)
9,TERF2IP (UniProt Q9NYB0),-0.047 (inactive)
10,SUGP1 (UniProt Q8IWZ8),-0.03 (inactive)
11,SURF1 (UniProt Q15526),-0.141 (inactive)
12,STARD7 (UniProt Q9NQZ5),0.006 (inactive)
13,STEAP3 isoform 2 (UniProt Q658P3),-0.036 (inactive)
14,ST6GAL1 (UniProt P15907),-0.064 (inactive)
15,SPIRE1 (UniProt Q08AE8),0.01 (inactive)
16,SLC27A1 (UniProt Q6PCB7),-0.411 (active)
17,SPG21 (UniProt Q9NZD8),-0.032 (inactive)
18,SRP72 (UniProt O76094),-0.005 (inactive)
19,SLC38A7 (UniProt Q9NVC3),0.011 (inactive)

row,Target,log2 fold change
1,SLK isoform 2 (UniProt Q9H2G2),-0.028 (inactive)
2,TIPRL (UniProt O75663),0.021 (inactive)
3,STX17 (UniProt P56962),-0.004 (inactive)
4,STIM1 (UniProt Q13586),-0.003 (inactive)
5,SLC30A10 (UniProt Q6XR72),-0.054 (inactive)
6,STK25 (UniProt O00506),0.026 (inactive)
7,SNUPN (UniProt O95149),0.024 (inactive)
8,SLC7A6 (UniProt Q92536),-0.004 (inactive)
9,SMAD9 (UniProt O15198),0.113 (inactive)
10,TJP2 isoform 7 (UniProt Q9UDY2),-0.08 (inactive)
11,SLC30A7 (UniProt Q8NEW0),0.016 (inactive)
12,STOM (UniProt P27105),0.004 (inactive)
13,STAT5B (UniProt P51692),-0.077 (inactive)
14,SPCS2 (UniProt Q15005),-0.005 (inactive)
15,SMAP2 (UniProt Q8WU79),-0.086 (inactive)
16,TIAL1 isoform 2 (UniProt Q01085),0.032 (inactive)
17,STAT6 (UniProt P42226),-0.063 (inactive)
18,SLC6A6 (UniProt P31641),0.087 (inactive)
19,SRSF2 (UniProt Q01130),0.041 (inactive)

# Compound: C1CN(CCC1(CC2=CC=C(C=C2)Cl)N)C3=NC=NC4=C3C=CN4
# Assay: as above
# Summary of the method: as §1
row,Target,log2 fold change
1,SPPL2B (UniProt Q8TCT7),0.038 (inactive)
2,STK4 (UniProt Q13043),0.025 (inactive)
3,SMG1 (UniProt Q96Q15),0.066 (inactive)
4,STK38L (UniProt Q9Y2H1),-0.041 (inactive)
5,TGFBRAP1 (UniProt Q8WUH2),-0.053 (inactive)
6,SLC9A6 isoform 2 (UniProt Q92581),0.031 (inactive)
7,SLC35A1 (UniProt P78382),0.077 (inactive)
8,TFR2 (UniProt Q9UP52),0.018 (inactive)
9,TERF2IP (UniProt Q9NYB0),-0.006 (inactive)
10,SUGP1 (UniProt Q8IWZ8),-0.001 (inactive)
11,SURF1 (UniProt Q15526),0 (inactive)
12,STARD7 (UniProt Q9NQZ5),-0.029 (inactive)
13,STEAP3 isoform 2 (UniProt Q658P3),0.032 (inactive)
14,ST6GAL1 (UniProt P15907),0.041 (inactive)
15,SPIRE1 (UniProt Q08AE8),0.145 (inactive)
16,SLC27A1 (UniProt Q6PCB7),-0.064 (inactive)
17,SPG21 (UniProt Q9NZD8),0.012 (inactive)
18,SRP72 (UniProt O76094),-0.194 (inactive)
19,SLC38A7 (UniProt Q9NVC3),0.097 (inactive)

row,Target,log2 fold change
1,SLK isoform 2 (UniProt Q9H2G2),-0.057 (inactive)
2,TIPRL (UniProt O75663),-0.041 (inactive)
3,STX17 (UniProt P56962),0.027 (inactive)
4,STIM1 (UniProt Q13586),0.016 (inactive)
5,SLC30A10 (UniProt Q6XR72),0.115 (inactive)
6,STK25 (UniProt O00506),0.011 (inactive)
7,SNUPN (UniProt O95149),-0.061 (inactive)
8,SLC7A6 (UniProt Q92536),0.135 (inactive)
9,SMAD9 (UniProt O15198),-0.076 (inactive)
10,TJP2 isoform 7 (UniProt Q9UDY2),0.001 (inactive)
11,SLC30A7 (UniProt Q8NEW0),0.132 (inactive)
12,STOM (UniProt P27105),-0.079 (inactive)
13,STAT5B (UniProt P51692),-0.013 (inactive)
14,SPCS2 (UniProt Q15005),0.001 (inactive)
15,SMAP2 (UniProt Q8WU79),0.038 (inactive)
16,TIAL1 isoform 2 (UniProt Q01085),-0.004 (inactive)
17,STAT6 (UniProt P42226),0.04 (inactive)
18,SLC6A6 (UniProt P31641),0.083 (inactive)
19,SRSF2 (UniProt Q01130),-0.027 (inactive)
